According to ChEMBL document CHEMBL3988442, “University of Dundee, Small-Polar-MMV Screening Library” (2021):
“And” between values parts separate entries of the source, which are not always exact repeats. Equal entries are not always repeated. For part of these data: Results with a measured potency or affinity are listed apart.

Tests used:
Set-up in all cases: scale not given: direction of the effect not stated beside the values
[1] = target: Protein translocase subunit SecA (Escherichia coli (strain K12)) (UniProt P10408); test: Assay to Identify E. coli SecA ATPase Inhibitors; format: functional; settings: 30 µM
[2] = target: T1, Ubiquitin-activating enzyme e1, putative (Leishmania donovani (strain BPK282A1)) (UniProt E9BSI1); test: Leishmania donovani Ubiquitin Activating Enzyme (LdE1); format: functional; settings: 30 µM
T1 sequence (whole entry): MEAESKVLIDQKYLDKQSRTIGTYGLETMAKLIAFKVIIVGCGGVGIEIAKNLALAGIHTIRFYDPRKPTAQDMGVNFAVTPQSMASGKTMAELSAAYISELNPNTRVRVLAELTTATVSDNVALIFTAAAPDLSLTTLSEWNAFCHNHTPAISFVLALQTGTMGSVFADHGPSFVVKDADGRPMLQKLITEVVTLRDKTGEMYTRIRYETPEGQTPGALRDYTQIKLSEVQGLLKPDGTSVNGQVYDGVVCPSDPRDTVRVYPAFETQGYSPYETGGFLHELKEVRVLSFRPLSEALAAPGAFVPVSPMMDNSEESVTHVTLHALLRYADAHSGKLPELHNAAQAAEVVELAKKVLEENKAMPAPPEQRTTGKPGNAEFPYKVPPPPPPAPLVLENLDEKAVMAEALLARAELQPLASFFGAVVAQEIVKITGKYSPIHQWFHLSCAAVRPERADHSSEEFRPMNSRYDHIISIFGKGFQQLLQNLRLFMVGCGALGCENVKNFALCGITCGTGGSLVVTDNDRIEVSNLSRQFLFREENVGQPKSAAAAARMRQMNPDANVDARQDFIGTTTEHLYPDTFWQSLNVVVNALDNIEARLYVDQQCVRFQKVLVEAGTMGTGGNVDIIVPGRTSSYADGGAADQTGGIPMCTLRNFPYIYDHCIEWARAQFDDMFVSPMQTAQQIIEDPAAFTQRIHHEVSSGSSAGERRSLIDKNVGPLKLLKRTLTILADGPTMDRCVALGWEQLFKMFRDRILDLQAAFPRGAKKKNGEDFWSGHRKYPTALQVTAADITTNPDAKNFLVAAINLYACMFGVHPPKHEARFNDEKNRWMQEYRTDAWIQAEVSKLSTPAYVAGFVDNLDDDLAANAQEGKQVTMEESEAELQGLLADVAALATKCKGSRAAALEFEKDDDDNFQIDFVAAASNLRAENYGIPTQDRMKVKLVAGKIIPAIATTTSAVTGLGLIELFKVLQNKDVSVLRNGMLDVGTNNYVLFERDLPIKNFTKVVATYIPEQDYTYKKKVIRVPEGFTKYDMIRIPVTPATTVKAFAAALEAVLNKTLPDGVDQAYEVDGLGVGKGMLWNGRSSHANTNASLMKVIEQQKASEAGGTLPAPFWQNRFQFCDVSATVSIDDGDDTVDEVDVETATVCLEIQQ

[3] = target: AMP-activated protein kinase, AMPK (Homo sapiens) (UniProt P54646+O43741+P54619+Q9UGJ0+Q9Y478+Q13131+Q9UGI9); test: AMP-dependent Kinase enzyme assay. An in vitro enzyme assay that detects ADP turnover that is directly proportional to AMPK activity. This uses naive AMPK that is activated during the assay with MK-8722; format: functional; settings: 30 µM
[4] = target: Sialic acid-binding Ig-like lectin 9 (Homo sapiens) (UniProt Q9Y336); test: Hs-Siglec9 ALPHAscreen SOP 20170721; settings: 10 µM
Trypanosoma cruzi = test: Trypanosoma cruzi phosphomannomutase and mannose-1-phosphate guanylyltransferase assay; format: functional; settings: 10 µM
[5] = target: T2, Arginase-2, mitochondrial (Homo sapiens) (UniProt P78540); test: in vitro enzyme assay to detect the production of urea directly proportional to the activity of Arginase II; format: functional; also: in the data most compounds retested in dose-response had high values
T2 sequence (whole entry): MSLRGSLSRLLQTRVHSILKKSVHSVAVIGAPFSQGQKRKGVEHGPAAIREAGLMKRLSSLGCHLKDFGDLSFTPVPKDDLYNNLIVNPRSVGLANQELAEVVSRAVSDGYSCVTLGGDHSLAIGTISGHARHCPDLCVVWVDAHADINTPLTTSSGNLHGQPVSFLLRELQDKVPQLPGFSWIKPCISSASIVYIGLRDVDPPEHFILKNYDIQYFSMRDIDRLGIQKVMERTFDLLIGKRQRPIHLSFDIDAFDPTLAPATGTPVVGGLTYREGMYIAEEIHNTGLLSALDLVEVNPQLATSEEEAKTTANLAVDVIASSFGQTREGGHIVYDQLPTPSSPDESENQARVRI

[6] = target: T3, Proteasome subunit beta (Trypanosoma cruzi) (UniProt O96673); test: Trypanosoma cruzi proteasome chymotrypsin-like activity (TcProtChymo) assay.; also: in the data most compounds retested in dose-response had high values; format: functional; settings: 9.37 µM
T3 sequence (whole entry): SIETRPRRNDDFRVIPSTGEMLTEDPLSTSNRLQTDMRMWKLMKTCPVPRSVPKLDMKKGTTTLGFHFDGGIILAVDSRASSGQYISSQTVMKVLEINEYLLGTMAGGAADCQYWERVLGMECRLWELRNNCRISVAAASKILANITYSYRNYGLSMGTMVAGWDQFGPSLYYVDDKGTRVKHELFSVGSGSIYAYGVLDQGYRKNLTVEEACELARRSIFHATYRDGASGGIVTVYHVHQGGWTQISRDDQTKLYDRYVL

Homo sapiens = species on record: Homo sapiens; test: To identify inhibition of the IFN signalling (Jak-Stat) pathway via expression of an eGFP reporter gene under the control of an IFN-stimulated response element (ISRE) containing MxA promoter.; format: functional; settings: 30 µM
[7] = target: T4, Tyrosyl-tRNA synthetase, putative (Trypanosoma cruzi (strain CL Brener)) (UniProt Q4DSP6); test: Trypanosoma cruzi tyrosyl tRNA synthetase (TcYRS) _High Tyrosine SOP; format: functional; settings: 30 µM; also: in the data most compounds retested in dose-response had high values
T4 sequence (whole entry): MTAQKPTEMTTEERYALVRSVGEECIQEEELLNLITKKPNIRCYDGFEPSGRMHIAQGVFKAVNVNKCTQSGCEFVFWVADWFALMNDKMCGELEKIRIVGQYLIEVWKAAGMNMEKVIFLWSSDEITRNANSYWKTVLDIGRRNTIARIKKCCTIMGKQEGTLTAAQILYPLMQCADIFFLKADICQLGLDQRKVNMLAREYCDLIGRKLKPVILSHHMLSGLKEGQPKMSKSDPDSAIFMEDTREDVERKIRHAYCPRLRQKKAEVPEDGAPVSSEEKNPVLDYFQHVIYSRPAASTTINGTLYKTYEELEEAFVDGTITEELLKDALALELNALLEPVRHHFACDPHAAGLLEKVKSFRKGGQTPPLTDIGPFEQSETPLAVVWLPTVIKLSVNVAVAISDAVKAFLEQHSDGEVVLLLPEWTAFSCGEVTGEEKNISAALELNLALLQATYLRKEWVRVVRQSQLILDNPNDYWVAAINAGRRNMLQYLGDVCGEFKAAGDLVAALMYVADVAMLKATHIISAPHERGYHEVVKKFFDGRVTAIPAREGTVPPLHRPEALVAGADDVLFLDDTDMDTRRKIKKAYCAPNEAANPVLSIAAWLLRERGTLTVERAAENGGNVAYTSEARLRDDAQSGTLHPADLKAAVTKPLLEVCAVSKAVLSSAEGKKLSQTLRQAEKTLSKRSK

[8] = target: T4, Tyrosyl-tRNA synthetase, putative (Trypanosoma cruzi (strain CL Brener)); test: Trypanosoma cruzi tyrosyl tRNA synthetase (TcYRS) SOP; format: functional; settings: 30 µM
[9] = target: Chromo domain-containing protein 1 (Saccharomyces cerevisiae (strain ATCC 204508 / S288c) (Baker's yeast)) (UniProt P32657); test: ScCHD-1 Enzyme Inhibition Assay; format: functional; settings: 30 µM; also: in the data most compounds retested in dose-response had high values
N/A = test: Trypanosoma cruzi proteasome luciferase counter-screen; format: functional; settings: 9.37 µM

Protein translocase subunit SecA (Escherichia coli (strain K12)), sequence (P10408 whole entry): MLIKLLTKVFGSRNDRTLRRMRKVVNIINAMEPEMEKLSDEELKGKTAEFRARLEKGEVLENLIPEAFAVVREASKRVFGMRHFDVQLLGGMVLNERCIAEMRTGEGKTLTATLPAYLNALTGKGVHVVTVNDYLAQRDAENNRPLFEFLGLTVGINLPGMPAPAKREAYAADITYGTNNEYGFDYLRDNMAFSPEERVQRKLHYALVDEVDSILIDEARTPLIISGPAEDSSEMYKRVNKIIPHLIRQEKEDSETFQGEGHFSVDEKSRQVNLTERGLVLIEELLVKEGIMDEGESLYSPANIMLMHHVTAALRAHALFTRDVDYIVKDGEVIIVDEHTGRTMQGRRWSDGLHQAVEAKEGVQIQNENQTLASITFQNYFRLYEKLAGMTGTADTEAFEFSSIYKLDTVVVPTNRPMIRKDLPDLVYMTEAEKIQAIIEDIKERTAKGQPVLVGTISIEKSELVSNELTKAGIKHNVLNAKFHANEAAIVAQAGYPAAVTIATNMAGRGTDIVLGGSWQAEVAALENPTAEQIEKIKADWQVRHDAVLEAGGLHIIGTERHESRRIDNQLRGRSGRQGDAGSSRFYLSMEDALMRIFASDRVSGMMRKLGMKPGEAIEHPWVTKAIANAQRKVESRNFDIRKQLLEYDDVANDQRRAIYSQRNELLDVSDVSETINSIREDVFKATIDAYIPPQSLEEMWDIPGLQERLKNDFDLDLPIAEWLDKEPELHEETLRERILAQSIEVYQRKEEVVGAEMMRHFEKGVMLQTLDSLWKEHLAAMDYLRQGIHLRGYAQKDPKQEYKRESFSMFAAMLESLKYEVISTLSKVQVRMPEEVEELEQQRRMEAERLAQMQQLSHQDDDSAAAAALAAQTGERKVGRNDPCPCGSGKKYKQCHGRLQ
Chromo domain-containing protein 1 (Saccharomyces cerevisiae (strain ATCC 204508 / S288c) (Baker's yeast)), sequence (P32657 whole entry, the tested form may be a part): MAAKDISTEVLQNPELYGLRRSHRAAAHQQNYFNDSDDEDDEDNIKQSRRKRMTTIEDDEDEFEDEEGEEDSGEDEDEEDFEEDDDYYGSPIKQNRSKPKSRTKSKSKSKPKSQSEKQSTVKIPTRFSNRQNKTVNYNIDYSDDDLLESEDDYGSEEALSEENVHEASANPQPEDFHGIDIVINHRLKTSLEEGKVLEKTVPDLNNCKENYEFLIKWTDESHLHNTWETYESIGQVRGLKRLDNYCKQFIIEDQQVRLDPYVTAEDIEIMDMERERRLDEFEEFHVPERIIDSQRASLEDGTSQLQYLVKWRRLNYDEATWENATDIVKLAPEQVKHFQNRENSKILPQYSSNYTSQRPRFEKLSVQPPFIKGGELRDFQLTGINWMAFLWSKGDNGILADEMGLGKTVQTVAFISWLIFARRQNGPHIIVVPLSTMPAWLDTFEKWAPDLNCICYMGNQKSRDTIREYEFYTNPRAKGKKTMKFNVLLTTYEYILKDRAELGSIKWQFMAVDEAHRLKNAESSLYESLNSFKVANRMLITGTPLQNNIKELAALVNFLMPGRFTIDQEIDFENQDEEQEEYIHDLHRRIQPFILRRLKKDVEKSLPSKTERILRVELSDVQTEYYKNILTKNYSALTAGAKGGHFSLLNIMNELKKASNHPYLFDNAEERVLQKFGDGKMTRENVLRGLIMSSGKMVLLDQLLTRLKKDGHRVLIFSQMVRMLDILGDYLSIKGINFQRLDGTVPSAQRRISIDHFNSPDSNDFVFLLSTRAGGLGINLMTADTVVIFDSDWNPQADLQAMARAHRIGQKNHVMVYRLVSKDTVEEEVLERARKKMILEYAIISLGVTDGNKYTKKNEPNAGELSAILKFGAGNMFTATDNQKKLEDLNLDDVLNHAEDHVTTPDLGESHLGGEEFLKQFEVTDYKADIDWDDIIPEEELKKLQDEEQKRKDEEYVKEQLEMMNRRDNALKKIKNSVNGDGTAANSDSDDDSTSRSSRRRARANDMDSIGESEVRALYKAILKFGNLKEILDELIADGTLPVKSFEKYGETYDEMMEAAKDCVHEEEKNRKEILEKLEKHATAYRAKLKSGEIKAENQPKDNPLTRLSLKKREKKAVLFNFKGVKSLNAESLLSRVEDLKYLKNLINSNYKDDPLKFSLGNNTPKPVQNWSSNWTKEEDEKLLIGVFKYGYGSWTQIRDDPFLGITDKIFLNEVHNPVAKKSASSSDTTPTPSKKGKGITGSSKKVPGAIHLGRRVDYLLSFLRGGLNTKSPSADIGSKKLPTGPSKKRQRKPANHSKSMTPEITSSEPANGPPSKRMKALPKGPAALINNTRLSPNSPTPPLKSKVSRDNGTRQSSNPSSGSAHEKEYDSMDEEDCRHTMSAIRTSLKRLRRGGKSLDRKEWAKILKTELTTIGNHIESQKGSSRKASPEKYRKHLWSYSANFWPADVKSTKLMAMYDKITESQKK
Sialic acid-binding Ig-like lectin 9 (Homo sapiens), sequence (Q9Y336 whole entry): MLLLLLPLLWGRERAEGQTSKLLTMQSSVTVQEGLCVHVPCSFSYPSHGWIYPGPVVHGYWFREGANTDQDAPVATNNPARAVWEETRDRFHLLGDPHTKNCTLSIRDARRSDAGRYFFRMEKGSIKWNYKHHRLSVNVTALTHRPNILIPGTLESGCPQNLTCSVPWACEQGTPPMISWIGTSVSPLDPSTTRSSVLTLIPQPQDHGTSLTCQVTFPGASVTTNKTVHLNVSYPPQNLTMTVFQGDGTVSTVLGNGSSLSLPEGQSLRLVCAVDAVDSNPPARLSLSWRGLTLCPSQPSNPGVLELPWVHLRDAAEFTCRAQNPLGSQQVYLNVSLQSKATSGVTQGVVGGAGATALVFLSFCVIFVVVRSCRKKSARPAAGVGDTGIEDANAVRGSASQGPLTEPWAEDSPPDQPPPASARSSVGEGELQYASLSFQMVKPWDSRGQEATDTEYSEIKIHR

Compound: COCCC(=O)N1CCC2(COCc3c(C)nc(NCC4CC4)nc32)C1 (stereo not drawn)
- Percent Effect [1]: -1.4%
- Percent Effect [2]: 13.3%
- Percent Effect [3]: 11.3%
- Percent Effect [4]: 1.42%
- Percent Effect (Trypanosoma cruzi): -5.32%
- Percent Effect ([5]; 30 µM): 4.87%
- Percent Effect ([5]; 33.3 µM): -3.03%
- Percent Effect [6]: 15.4%
- Percent Effect (Homo sapiens): 4.83%
- Percent Effect [7]: 1.06%
- Percent Effect [8]: 11.5%
- Percent Effect [9]: -2.58%

Compound: Cc1ccc(-c2nc(CN3CCC(C(=O)N(C)C)CC3)cs2)o1
- Percent Effect [1]: -3.42%
- Percent Effect [2]: -1.27%
- Percent Effect [3]: -1.3%
- Percent Effect [4]: -4.8%
- Percent Effect (Trypanosoma cruzi): -0.103%
- Percent Effect ([5]; 33.3 µM): -1.94%
- Percent Effect [6]: 38.5% and 41.6% and 46.1%
- Percent Effect (N/A): 21.6% and 19.9%
- Percent Effect (Homo sapiens): 21.9%
- Percent Effect [7]: 12.5%
- Percent Effect [8]: 22.8%
- Percent Effect [9]: -29.5%

Compound: CSC(C)C(=O)NCCCc1cc(N)n(-c2ccccc2)n1 (stereo not drawn)
- Percent Effect [1]: -3.19%
- Percent Effect [2]: -5.48%
- Percent Effect [3]: 16.9%
- Percent Effect [4]: -3.4%
- Percent Effect (Trypanosoma cruzi): -2.15%
- Percent Effect ([5]; 33.3 µM): -12.3%
- Percent Effect [6]: 74.4% and 84.2% and 83.7%
- Percent Effect (N/A): 46.1% and 47.4%
- Percent Effect (Homo sapiens): 14.8%
- Percent Effect [7]: -1.07%
- Percent Effect [8]: 0%
- Percent Effect [9]: -2.72%

Compound: CC1CCN(S(=O)(=O)c2cccn(CC(=O)N3CCOCC3)c2=O)CC1
- Percent Effect [1]: -2.79%
- Percent Effect [2]: 9.33%
- Percent Effect [3]: 5.14%
- Percent Effect [4]: 0.129%
- Percent Effect (Trypanosoma cruzi): -4.91%
- Percent Effect ([5]; 30 µM): 3.78%
- Percent Effect ([5]; 33.3 µM): -3.7%
- Percent Effect [6]: 7.02%
- Percent Effect (Homo sapiens): 0.032%
- Percent Effect [7]: 1.06%
- Percent Effect [8]: 2.56%
- Percent Effect [9]: -7.85%

Compound: CNC(=O)c1cnc(/C=C/c2ccc(OC)c(O)c2)s1
- Percent Effect [1]: -3.24%
- Percent Effect [2]: 5.41%
- Percent Effect [3]: 32.5%
- Percent Effect [4]: -3.93%
- Percent Effect (Trypanosoma cruzi): -5.27%
- Percent Effect ([5]; 33.3 µM): 2.08%
- Percent Effect [6]: 31.5% and 31.2% and 35.7%
- Percent Effect (N/A): 10.7% and 15.6%
- Percent Effect (Homo sapiens): 16.4%
- Percent Effect [7]: 3.96%
- Percent Effect [8]: 6.1%
- Percent Effect [9]: -1.59%

Compound: CCCN1CCC(NC(=O)c2ccc(F)cc2I)CC1
- Percent Effect [1]: -2.2%
- Percent Effect [2]: 18.1%
- Percent Effect [3]: -6.61%
- Percent Effect [4]: 17.7%
- Percent Effect (Trypanosoma cruzi): 2.23%
- Percent Effect ([5]; 30 µM): 5.95%
- Percent Effect ([5]; 33.3 µM): 24.3%
- Percent Effect [6]: 12.5%
- Percent Effect (Homo sapiens): -17.1%
- Percent Effect [7]: 8.42%
- Percent Effect [8]: 15.4%
- Percent Effect [9]: -5.41%

Compound: CC1=Nc2c(c(=O)[nH]n2C2CCCC2)C(c2cccc(O)c2)S1 (stereo not drawn)
- Percent Effect [1]: -2.38%
- Percent Effect [2]: -1.33%
- Percent Effect [3]: 11.5%
- Percent Effect [4]: 2.03%
- Percent Effect (Trypanosoma cruzi): 1.38%
- Percent Effect ([5]; 30 µM): -1.62%
- Percent Effect ([5]; 33.3 µM): -1.23%
- Percent Effect [6]: 11.3%
- Percent Effect (Homo sapiens): 36.2%
- Percent Effect [7]: 14.8%
- Percent Effect [8]: 20.5%
- Percent Effect [9]: 0.661%

Compound: Cc1cc(C)n(C2CN(Cc3noc(-c4ccccc4)n3)C2)n1
- Percent Effect [1]: -4.45%
- Percent Effect [2]: -7.79%
- Percent Effect [3]: 3.83%
- Percent Effect [4]: 3.24%
- Percent Effect (Trypanosoma cruzi): -6.39%
- Percent Effect ([5]; 30 µM): 5.95%
- Percent Effect ([5]; 33.3 µM): -5.52%
- Percent Effect [6]: 14.3%
- Percent Effect (Homo sapiens): 5.29%
- Percent Effect [7]: 3.23%
- Percent Effect [8]: 1.24%
- Percent Effect [9]: -0.0991%

Compound: COc1ccc(C(=O)N2C[C@@H](C(=O)O)[C@H](c3ccccc3C)C2)c(O)c1
- Percent Effect [1]: -5.13%
- Percent Effect [2]: 5.41%
- Percent Effect [3]: -4.36%
- Percent Effect [4]: 32%
- Percent Effect (Trypanosoma cruzi): 1.86%
- Percent Effect ([5]; 30 µM): 4.87%
- Percent Effect ([5]; 33.3 µM): -0.248%
- Percent Effect [6]: 9.53%
- Percent Effect (Homo sapiens): -12.1%
- Percent Effect [7]: 6.45%
- Percent Effect [8]: 16.1%
- Percent Effect [9]: -2.87%
